Hedgehog inh: blocks Sonic Hedgehog signaling. AID 2313. Shh-LIGHT2 Gli-luciferase reporter, 30 h. inhibition, % (test concentration not listed). actives 2.1% (n = 22,000);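 active means mean inhibition across valid replicates above about 65%, limit read from the data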;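 further: pathway switched on by Shh-conditioned medium diluted 1 in 25 in low serum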
PD-1 reversal: reversal of PD-1 mediated T-cell inhibition. primary human CD4 T cells, PD-L1 beads, CellTiter-Glo 96 h. activation, % (test concentration not listed). 29,000 tested, under 10 active. AID 2316; call rule not given here
NOMO-1 viab: STK33 inhibitor candidate reducing NOMO-1 cell viability; NOMO-1 AML viability, CellTiter-Glo luminescence, 72 h; inhibition, % (concentration not given with the values); actives 7.5% (n = 37,000); AID 2330; in the data active means inhibition above about 80%
Numbers stand for hits. An excerpt weighted towards active compounds, which were near 7.7% of everything screened.

COc1ccc(CN(C)C[C@@H]2Oc3ccc(NC(=O)Nc4cccc5ccccc45)cc3C(=O)N([C@@H](C)CO)C[C@@H]2C)cc1 was read as PD-1 reversal inactive and NOMO-1 viab inactive.
C[C@H]1CN([C@@H](C)CO)C(=O)Cc2cc(NS(=O)(=O)c3ccccc3)ccc2O[C@H]1CN(C)Cc1ccc(-c2ccccc2)cc1 was read as Hedgehog inh inactive, PD-1 reversal inactive and NOMO-1 viab inactive.
For CC(=O)c1cccc(NC(=O)C(C)NS(=O)(=O)c2ccc(Br)cc2)c1 (configuration not stated) the results were PD-1 reversal inactive and NOMO-1 viab inactive.
For C[C@H](CO)N1C[C@H](C)[C@H](CN(C)Cc2ccc(Oc3ccccc3)cc2)Oc2ccc(NC(=O)Nc3cccc4ccccc34)cc2C1=O the results were PD-1 reversal inactive and NOMO-1 viab 113.
CSc1sc(/C(C)=N\O)c2c1/C(=N\O)CC(C)(C)C2 was read as PD-1 reversal inactive and NOMO-1 viab inactive.
C[C@@H]1CN([C@@H](C)CO)C(=O)c2cc(N(C)C)ccc2O[C@H]1CN(C)Cc1ccc(C(=O)Nc2ccccc2N)cc1 was read as PD-1 reversal inactive and NOMO-1 viab 109.7.
Cc1ccccc1N(CC(=O)Nc1cccc2ccccc12)S(C)(=O)=O was read as PD-1 reversal inactive and NOMO-1 viab inactive.
OC1c2ccccc2-c2c3c(cc4c2C1NCC4)OCO3 (configuration not stated) was read as Hedgehog inh inactive, PD-1 reversal inactive and NOMO-1 viab inactive.
O=c1cc(-c2ccccc2)oc2cc(Cl)cc(Cl)c12 was read as Hedgehog inh inactive, PD-1 reversal inactive and NOMO-1 viab inactive.
For CC(C)C[C@@H](/C=C/S(C)(=O)=O)NC(=O)[C@H](CC(C)C)NC(=O)[C@H](CC(C)C)NC(=O)OCc1ccccc1 the results were Hedgehog inh inactive, PD-1 reversal inactive and NOMO-1 viab 98.
COc1cc2c(cc1NC(=S)NCc1ccco1)oc1ccccc12 was read as PD-1 reversal inactive and NOMO-1 viab 93.
For C[C@@H]1CN([C@H](C)CO)C(=O)Cc2cc(NS(=O)(=O)c3ccccc3)ccc2O[C@H]1CN(C)Cc1ccc(-c2ccccc2)cc1 the results were Hedgehog inh inactive, PD-1 reversal inactive and NOMO-1 viab inconclusive.
Screening Cc1cc(C(=O)Nc2ccc(OCC(=O)O)cc2)ccc1[N+](=O)[O-] returned NOMO-1 viab inactive.
For C[C@@H]1CN([C@@H](C)CO)C(=O)c2cc(NC(=O)NC3CCCCC3)ccc2O[C@H]1CN(C)Cc1ccc(C(=O)Nc2ccccc2N)cc1 the results were PD-1 reversal inactive and NOMO-1 viab inactive.
`NC(=O)NC1C(=O)c2ccccc2OC1c1ccccc1` (configuration not stated) gave Hedgehog inh inactive, PD-1 reversal inactive and NOMO-1 viab 114.3.
For Cc1ccc(C(C)C)c(OCC(=O)Nc2cc(-c3nc4ccccc4o3)ccc2C)c1 the results were PD-1 reversal inactive and NOMO-1 viab inactive.
`COc1cc(Br)c(S(=O)(=O)NCCOc2ccc(C(C)(C)C)cc2)cc1OC` gave PD-1 reversal inactive and NOMO-1 viab inactive.
CSc1sc(C(=O)NN)cc1S(=O)(=O)C(C)C was read as Hedgehog inh inactive, PD-1 reversal inactive and NOMO-1 viab inactive.
For O=C(Cc1ccccc1)c1ccccc1C(=O)NCc1ccc(F)cc1 the results were Hedgehog inh inconclusive, PD-1 reversal inactive and NOMO-1 viab inactive.
Screening C[C@@H]1CN([C@H](C)CO)C(=O)Cc2cc(NS(=O)(=O)c3ccc(F)cc3)ccc2O[C@H]1CN(C)Cc1ccc(Cl)c(Cl)c1 returned Hedgehog inh inactive and NOMO-1 viab 102.
Screening C=C(CO)C(=O)O[C@H]1C[C@@]2(C)OC(=O)/C(=C/C)[C@@]23CC[C@@](C)(O)CC(=O)[C@@]1(C(=C)C(=O)OC)O3 returned Hedgehog inh inactive.
Screening Cn1c(SCC(=O)Nc2ccccc2Cl)nnc1-c1cccnc1 returned PD-1 reversal inactive and NOMO-1 viab inactive.
For COc1ccc(N(CC(=O)Nc2cc(C)ccc2C)S(C)(=O)=O)cc1OC the results were PD-1 reversal inactive and NOMO-1 viab inactive.
c1ccc(-c2noc(CSc3nnc(C4CC4)n3-c3ccccc3)n2)cc1 was read as PD-1 reversal inactive and NOMO-1 viab inactive.
C[C@H]1CN([C@@H](C)CO)C(=O)c2cc(NC(=O)Cc3cn(C)c4ccccc34)ccc2O[C@@H]1CN(C)C(=O)Nc1cccc2ccccc12 was read as PD-1 reversal inactive and NOMO-1 viab inactive.
Screening C[C@H]1CN([C@@H](C)CO)C(=O)Cc2cc(NC(=O)Nc3ccc4c(c3)OCO4)ccc2O[C@@H]1CN(C)CC1CCCCC1 returned Hedgehog inh inactive, PD-1 reversal inactive and NOMO-1 viab 92.
COc1ccc(CN(C)C[C@@H]2Oc3ccc(NS(=O)(=O)c4cccs4)cc3C(=O)N([C@H](C)CO)C[C@@H]2C)cc1 was read as Hedgehog inh inactive, PD-1 reversal inactive and NOMO-1 viab inactive.
For CC(=O)OCC1OC(n2ccc(=O)[nH]c2=O)C(OC(C)=O)C1OC(C)=O (configuration not stated) the results were Hedgehog inh inactive, PD-1 reversal inactive and NOMO-1 viab inactive.
`C[C@@H]1CN([C@H](C)CO)C(=O)Cc2cc(NC(=O)Nc3ccc4c(c3)OCO4)ccc2O[C@@H]1CN(C)Cc1ccc(Cl)c(Cl)c1` gave Hedgehog inh inactive, PD-1 reversal inactive and NOMO-1 viab 108.2.
CCc1ccc(Nc2nc3ccccc3nc2NS(=O)(=O)c2ccc(C)cc2)cc1 was read as Hedgehog inh inactive, PD-1 reversal inactive and NOMO-1 viab inactive.
Screening Cc1noc(C)c1S(=O)(=O)Nc1ccc2c(c1)CC(=O)N([C@H](C)CO)C[C@@H](C)[C@H](CN(C)Cc1ccc(-c3ccccc3)cc1)O2 returned Hedgehog inh inactive and NOMO-1 viab inactive.

Screening results as filed in PubChem.
